Some test systems named below: SK-MEL-2 melanoma; SN12C renal; UO-31 renal; TK-10 renal; ACHN renal; A498 renal; CCRF-CEM leukemia; MOLT-4 leukemia; SR leukemia; OVCAR-8 ovarian; OVCAR-5 ovarian; OVCAR-4 ovarian; SK-OV-3 ovarian; IGROV1 ovarian; OVCAR-3 ovarian; HS 578T breast; NCI/ADR-RES ovarian; EKVX NSCLC; RPMI-8226 leukemia; CAKI-1 renal.
What all share (experiment): NCI-60 one-dose screen, 48 h (100 = growth as untreated, 0 = no growth, -100 = all killed)
Common to all, as to details: 10 µM unless noted

This is part of a sample that, as a whole, favours compounds with a hit. Of some 83,000 tested, about 20% had one in any assay.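 Testing used 96-well plates and a 48-hour single-concentration exposure. Example: -40 means 40% of the starting cells died.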 Values without a mark were called inactive. The source made the active and inactive calls. The calls were made as follows: active = growth percent below 10; inactive = the rest.

With `Cc1ccc(C(SCC(N)C(=O)O)(c2ccccc2)c2ccc(C)cc2)cc1` (stereo unspecified), the growth with SK-MEL-2 melanoma was -24.4% (active); in the assay on SN12C renal it was 29.9%; in the assay with UO-31 renal, 38.6%; in the assay with TK-10 renal it was 60.7%; with ACHN renal, 56.3%; with A498 renal it was 29%. Moreover, the growth in the assay on CCRF-CEM leukemia is 6.28% (active); in the assay on MOLT-4 leukemia, 13.8%; in the assay with SR leukemia it was -29.8% (active); in the assay on OVCAR-8 ovarian it was -32.5% (active); in the assay with OVCAR-5 ovarian, 6.69% (active); in the assay on OVCAR-4 ovarian, 61.5%. Further, the growth is 28.6% with SK-OV-3 ovarian; -32% (active) with IGROV1 ovarian; -48% (active) in the assay on OVCAR-3 ovarian; -45.6% (active) with HS 578T breast; 7.01% (active) in the assay on NCI/ADR-RES ovarian.
`CCCCCCN(CCCCCC)C(=N)c1ccnc2ccccc12`: the growth in the assay with EKVX NSCLC was 84.5%; with SN12C renal it was 71.9%; in the assay on UO-31 renal it was 36.5%; in the assay on TK-10 renal it was 73.4%; in the assay with ACHN renal, 53.2%; in the assay with A498 renal, 37.2%. Besides, the growth with CCRF-CEM leukemia was -4.39% (active); in the assay on MOLT-4 leukemia, 48.8%; with SR leukemia it was 35.4%; in the assay with RPMI-8226 leukemia it was 50.2%; in the assay on OVCAR-8 ovarian, 71.7%; with OVCAR-5 ovarian, 77.4%. Also, the growth is 67.6% in the assay with OVCAR-4 ovarian; 92.4% with SK-OV-3 ovarian; 65.9% in the assay on IGROV1 ovarian; 69.3% in the assay on OVCAR-3 ovarian; 65.1% in the assay with NCI/ADR-RES ovarian.
On to `O=c1cc(CSc2nnc(-c3ccc(F)cc3)o2)c2ccc3ccccc3c2o1`, for which the growth in the assay with SK-MEL-2 melanoma was 87%; with UO-31 renal, 77.7%; with TK-10 renal, 102%; with ACHN renal, 96.7%; with CAKI-1 renal, 91.1%; with A498 renal it was 94.6%. For the same compound, the growth with CCRF-CEM leukemia is 112%; in the assay on MOLT-4 leukemia, 95.9%; in the assay with SR leukemia it was 94.1%; in the assay on RPMI-8226 leukemia, 101%; with OVCAR-8 ovarian it was 96.4%; in the assay on OVCAR-5 ovarian, 93%. Moreover, the growth in the assay on OVCAR-4 ovarian is 108%; in the assay with SK-OV-3 ovarian, 82.4%; in the assay on IGROV1 ovarian it was 101%; in the assay on OVCAR-3 ovarian it was 101%; in the assay with HS 578T breast it was 95.5%; in the assay on NCI/ADR-RES ovarian, 91.8%.
For the compound `O=S(=O)(Nc1ccc(I)cc1F)c1ccc(-c2cnc(C3CC3)o2)cc1`, the growth in the assay on SK-MEL-2 melanoma was 40.7%; in the assay with SN12C renal, 71.5%; in the assay on UO-31 renal, 70.1%; in the assay on TK-10 renal it was 88.6%; in the assay on CAKI-1 renal, 40.9%; with A498 renal it was -10% (active). Moreover, the growth was 61.1% in the assay with CCRF-CEM leukemia; 37.5% in the assay with MOLT-4 leukemia; 71.1% in the assay on RPMI-8226 leukemia; 70% in the assay with OVCAR-8 ovarian; 88.2% in the assay with OVCAR-5 ovarian; 60.5% with OVCAR-4 ovarian. Moreover, the growth in the assay on SK-OV-3 ovarian was 71.5%; in the assay with IGROV1 ovarian it was 45.4%; with OVCAR-3 ovarian, 16.1%; in the assay on HS 578T breast, 35.2%; in the assay on NCI/ADR-RES ovarian, 28%.
`O=C(COc1cccc(/C=C2\COc3ccccc3C2=O)c1)Nc1nccs1`: the growth in the assay with SK-MEL-2 melanoma was 65%; in the assay with SN12C renal, 78.4%; in the assay on UO-31 renal it was 67.3%; with TK-10 renal it was 64.2%; in the assay with CAKI-1 renal, 83.5%; in the assay with CCRF-CEM leukemia, -58.5% (active). For the same compound, the growth was -48.4% (active) in the assay with MOLT-4 leukemia; -73.8% (active) in the assay with SR leukemia; -67% (active) in the assay with RPMI-8226 leukemia; 20.3% with OVCAR-8 ovarian; 81.8% in the assay with OVCAR-5 ovarian; 97.2% in the assay on OVCAR-4 ovarian. Further, the growth in the assay with SK-OV-3 ovarian is 99.8%; in the assay on IGROV1 ovarian, 5.16% (active); in the assay on OVCAR-3 ovarian it was 73.8%; in the assay on HS 578T breast it was -6.5% (active); in the assay on NCI/ADR-RES ovarian, 45.6%.
With `O=C1C=CC(=O)N1c1ccc2c(c1)Cc1cc(F)ccc1-2`, the growth was 107% with SK-MEL-2 melanoma; 94.6% with SN12C renal; 80.6% with UO-31 renal; 99% in the assay with TK-10 renal; 92.6% in the assay on ACHN renal; 65.2% with CCRF-CEM leukemia. Also, the growth in the assay with MOLT-4 leukemia is 43.7%; with SR leukemia, 70.6%; with RPMI-8226 leukemia, 28.2%; in the assay with OVCAR-8 ovarian, 99.4%; in the assay with OVCAR-5 ovarian, 93.5%; in the assay on OVCAR-4 ovarian, 83.3%. Also, the growth in the assay on SK-OV-3 ovarian is 103%; in the assay with IGROV1 ovarian, 94%; in the assay on OVCAR-3 ovarian, 115%; with HS 578T breast, 97.8%; with NCI/ADR-RES ovarian it was 105%.
Take `CCc1nc(N)nc(N)c1C#CC(C)c1ccc(-c2ccncc2)cc1Cl` (stereo unspecified): the growth in the assay with SK-MEL-2 melanoma is 33.3%; in the assay on SN12C renal it was 18.4%; in the assay with UO-31 renal, 10.9%; in the assay with TK-10 renal, 18.8%; with ACHN renal, 14.1%; in the assay on CCRF-CEM leukemia it was 10.9%. The growth with MOLT-4 leukemia was 10.2%; in the assay on SR leukemia, 14.7%; with RPMI-8226 leukemia, 15.1%; in the assay on OVCAR-8 ovarian, 20.8%; with OVCAR-5 ovarian, 57.6%; with OVCAR-4 ovarian, 30.9%. The growth with SK-OV-3 ovarian is 33%; in the assay with IGROV1 ovarian, 18.2%; in the assay with OVCAR-3 ovarian it was 19.1%; in the assay on HS 578T breast it was 38.7%; in the assay with NCI/ADR-RES ovarian, 21.8%.
As to `O=C(N/N=C/c1ccccc1O)c1ccccc1Nc1ccnc(C(F)(F)F)c1`, the growth with EKVX NSCLC was 3.03% (active); with SN12C renal it was 26.8%; in the assay with UO-31 renal it was 7.98% (active); with TK-10 renal it was 34.3%; in the assay on ACHN renal, 5.8% (active); with CAKI-1 renal it was -15.9% (active). The growth in the assay on A498 renal was -5.76% (active); in the assay with MOLT-4 leukemia, 5.72% (active); in the assay on SR leukemia, -13.9% (active); in the assay on RPMI-8226 leukemia, -22% (active); in the assay with OVCAR-8 ovarian, 14.9%; with OVCAR-5 ovarian it was 20.6%. Moreover, the growth with OVCAR-4 ovarian is 22.4%; in the assay with SK-OV-3 ovarian, 11.4%; with IGROV1 ovarian, 1.57% (active); in the assay with OVCAR-3 ovarian it was 35.7%; in the assay on HS 578T breast it was 34.3%; in the assay with NCI/ADR-RES ovarian it was 7.23% (active).
Turning to `COc1ccc(N=Nc2nccs2)c(O)c1`, the growth in the assay on SK-MEL-2 melanoma was 64.2%; in the assay on SN12C renal, 50.3%; in the assay with UO-31 renal, 13.1%; in the assay on TK-10 renal, 51.3%; in the assay on ACHN renal, 18.4%; with A498 renal, 86.5%. The growth in the assay with CCRF-CEM leukemia is 4.6% (active); in the assay with MOLT-4 leukemia it was 4.68% (active); with SR leukemia, 11.5%; with RPMI-8226 leukemia it was 21.6%; with OVCAR-8 ovarian it was 20.2%; with OVCAR-5 ovarian it was 87.2%. The growth in the assay on OVCAR-4 ovarian is 22.4%; in the assay with SK-OV-3 ovarian, 52.4%; in the assay on IGROV1 ovarian, 25%; in the assay on OVCAR-3 ovarian it was 33.1%; in the assay on HS 578T breast, 85.3%; with NCI/ADR-RES ovarian it was 14.4%.

The record behind these values is PubChem BioAssay (NCI).
